A selection: hits, their analogues and other compounds. The true share with any hit is near 21%.
HCV inh – qHTS Assay for Inhibitors of Hepatitis C Virus (HCV); Huh7.5.1 HCVcc-Cre infection, luciferase reporter, 44 h; Potency, µM (doses to about 41.8 µM), without a hit: at the top dose activity change, negative = inhibition, usual class: inhibitors; 340,000 tested, 3.4% active; AID 651820, 2012; further: potency means the concentration at half of the fitted maximal effect; on the % scale 0 is the no-effect control and ±100 the full control effect
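Cells (1,000/well) were plated 4 h before compound, then infected with HCVcc-Cre virus (~0.5 moi). After 44 h further culture, infection was read as luciferase luminescence following a 15 min substrate incubation at room temperature.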
Cycloheximide cs – Cycloheximide Counterscreen for Small Molecule Inhibitors of Shiga Toxin | cell reporter, cycloheximide protein synthesis inhibition counterscreen | max response, % | 300,000 tested, 12% active | AID 2314, 2010; in the data active means max response mostly above about 13%, no sharp cut-off; inactive means mostly below about 14%; further: read at 38.3 µM for the half of the compounds with a filed dose; 0% is about no effect
Pf growth 96h – Primary qHTS for delayed death inhibitors of the malarial parasite plastid, 96 hour incubation; P. falciparum luciferase reporter growth, 96 h; 320,000 tested, 6.9% active; Potency, µM (highest dose often 28.7 µM), inactives show at the highest dose activity change, negative = inhibition, hits mostly inhibitors; further: potency means the concentration at half of the fitted maximal effect; on the % scale 0 is the no-effect control and ±100 the full control effect
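Compounds incubated with erythrocytes infected by luciferase-expressing P. falciparum (2% hematocrit, 0.05% parasitemia final) for 96 hours, 37 C in 5% CO2. Growth inhibition scored as decreased luciferase luminescence.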
Shiga inhibitor – A qHTS for Small Molecule Inhibitors of Shiga Toxin; Vero cells, Shiga toxin protein synthesis inhibition reporter; inhibition, % at 38.7 µM; 290,000 tested, 9.2% active; AID 2315, 2010; in the data active means inhibition mostly above about 28%, no sharp cut-off; inactive means mostly below about 43%; further: 0% is about no effect
AMA1 RON2 block – qHTS for Inhibitors of AMA1-RON; Towards Development of Antimalarial Drug Lead: Primary Screen; AlphaScreen AMA1-biotinylated RON2 peptide binding; 360,000 tested, 0.2% active; AID 720542, 2013; Potency, µM (titrated, usually from 58.2 µM), for inactives: top-dose activity change, negative = inhibition, hits mostly inhibitors; Plasmodium falciparum AMA1 (3D7) - RON2 peptide interaction;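 further: potency means the concentration at half of the fitted maximal effect; 0% = vehicle wells and -100% = peptide control; nearly all actives have a fitted effect of over 45% in size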
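AMA1 (3D7) with his tag at 25 nM final met compounds first, then biotinylated RON2 peptide at 25 nM; detection used donor plus acceptor beads, 10 µg/mL apiece, read by AlphaScreen after 30 min at room temperature.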
Pf growth 48h – Primary qHTS for delayed death inhibitors of the malarial parasite plastid, 48 hour incubation; 310,000 tested, 5.9% active; AID 504832, 2011; P. falciparum luciferase growth in erythrocytes, 48 h; Potency, µM (highest dose often 28.7 µM), for inactives: top-dose activity change, negative = inhibition, actives largely listed as inhibitors; further: potency means the concentration at half of the fitted maximal effect; on the % scale 0 is the no-effect control and ±100 the full control effect
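First compound was added to culture medium, then infected red cells at 0.1% parasitemia and 2% hematocrit (final). After incubation at 37 C under 5% CO2, luciferase detection reagent was dispensed and light output recorded.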
* = called active by the depositor; u = inconclusive; x = not tested or not shown; [ ] = dose if it differs, or a comment. Unless noted, the call rests on the fitted dose curve; in most records, active means well fitted curve in the direction sought with a large enough effect; inconclusive means small, poorly fitted or top-dose-only effect, or another doubt; inactive means no such curve, though single readings can be large; an effect the other way counts as inactive or inconclusive.

SMILES	HCV inh	Cycloheximide cs	Pf growth 96h	Shiga inhibitor	AMA1 RON2 block	Pf growth 48h
CCOC(=O)CCc1nc2ccccc2[nH]1	8%	0	x	39	1%	x
CC1(C)CC(=O)C(N=Nc2ccc(Br)cc2)=C(O)C1	-21%	5	7%	16	9%	14%
COc1ccc(-c2nnc(-c3ccccc3)o2)cc1OC	-13%	51*	2%	53*	-4%	204%
CC(C)C[C@H](NC(=O)c1[nH]cnc1C(=O)N[C@@H](Cc1ccccc1)C(=O)OCc1ccccc1)C(=O)OCc1ccccc1	19%	0	u	17	160%	u
CCn1cnc2cc(NCc3ccc(Cl)cc3)ccc21	-6%	41*	-2%	119*	-23%	36%
O=C(CNS(=O)(=O)c1ccc2ccccc2c1)OCC(=O)c1ccc(Br)s1	-11%	-1	x	15	-2%	23%
Cc1ccc(NC(=O)CN(C)C(=O)CSc2nnc(C)s2)cc1	-1%	x	x	x	-6%	x
CCCc1nc(SCC(=O)c2ccccc2)c2c(=O)n(C)c(=O)n(C)c2n1	11µM*	10	u	16	-4%	u
CSc1nc(-c2ccco2)nn1C(=O)c1ccc(Cl)cc1	x	-5	-8%	-11	x	x
CCCCn1c(N)c(N(CC(C)C)C(=O)COC(=O)C2(c3ccccc3)CC2)c(=O)[nH]c1=O	-5%	x	u	x	8%	u
CCN(CC)CCN1C(=O)C(=O)/C(=C(/O)c2ccc(C)cc2)C1c1ccncc1 (configuration not stated)	16%	-3	u	-7	x	20%
Cc1ccc(C)c(C(=O)Nc2c(C(N)=O)oc3ccccc23)c1	-22%	-8	u	-10	-3%	x
CCC(C(=O)OCC(=O)Nc1ccc(C)c(S(=O)(=O)N2CCOCC2)c1)c1ccccc1 (configuration not stated)	-18%	x	u	x	-14%	u
CCOC(=O)C1CCCN(CCC(=O)Nc2ccc(Br)c(C)c2)C1 (configuration not stated)	5%	-1	13%	-1	2%	30%
Cc1ccc(S(=O)(=O)N2CCCCC2)cc1NC(=O)c1ccc(Cl)nc1	u	x	u	x	-10%	u
C[n+]1ccc(/C=C/c2c[nH]c3ccc(F)cc23)cc1	1µM*	-2	u	-4	5%	0.37µM*
Cc1cc(N2CCCC2)nc2ccccc12	-20%	1	0%	-3	6%	-10%
CNc1cc([N+](=O)[O-])ccc1N/C=C/C(=O)c1ccc2c(c1)OCO2	u	76*	0%	124*	4%	28%
CSCCC(c1nc2ccccc2[nH]1)n1c(-c2ccc3ncccc3c2)nc2ccccc21 (configuration not stated)	x	x	x	x	-25%	x
CCn1c(C)nc2cc(C(=O)NNC(=S)Nc3ccccc3OC)ccc21	7%	20*	62%	33*	76%	113%
Nc1c(-c2ccccn2)cnn1-c1nc(-c2ccc(F)cc2)cs1	-14%	44*	125%	54	60%	55%
CN(C)c1ccc(CNC(=O)CCS(=O)(=O)c2ccc3c(c2)oc(=O)n3C)cc1	16%	9	7%	5	0%	u
O=C(NC(Cc1cccc(F)c1)C(=O)O)C1CCCCC1 (configuration not stated)	2.8µM*	x	19%	x	-1%	21%
O=C(Nc1ccc(F)cc1)NC1CCCCCCC1	4%	61*	19%	108*	14%	51%
NS(=O)(=O)c1ccc(N2N=C(c3ccccc3)CC2c2ccccc2Cl)cc1 (configuration not stated)	32µM*	x	x	x	57%	x
CC(NC(=O)COC(=O)CN1C(=O)c2ccccc2C1=O)c1ccccc1 (configuration not stated)	13%	x	x	x	-5%[11.6 µM]	x
CN(Cc1ccc2c(c1)OCO2)C(=O)c1cc(-c2ccccc2)c(N2CCOCC2)s1	10µM*	x	u	x	-18%	u
CC(C)Oc1ccc(S(=O)(=O)N2CCOCC2)cc1NC(=O)CC1CCCC1	-5%	x	8.3µM*	x	5%	9.3µM*

From PubChem BioAssay
